# Source: PubChem BioAssay
# CCT modulator = High-Throughput Screening for Modulators of Cytosolic Chaperonin Activity | 360,000 compounds, 0.3% hits | purified chaperonin ATPase assay, HTRF ADP detection, 30 min | activity change, % (concentration not given with the values), hits read low; in the data active means activity change below about -30%; further: on the % scale 0 is the no-effect control and ±100 the full control effect
#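 Enzyme 40 or 20 nM (batch-dependent) in Tris pH 7.4/KCl/MgCl2/DTT; cpd 76 uM single point; ATP 10 uM; 30 min 37 °C; Transcreener ADP HTRF detection, 30 min RT; ratio 665/615.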
# TSHR antag = Antagonists of the Thyroid Stimulating Hormone Receptor: HTS campaign | TSHR-expressing cells, TSH-stimulated cAMP HTRF, 2 h; active compounds read low | Thyrotropin receptor (Homo sapiens), P16473 | 330,000 compounds, 0.2% hits | activity change, negative = inhibition, % at 11.5 µM;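 active means activity change below a set negative limit, meaning inhibition stronger than a set level, cut at about -70% in these data; inconclusive means activity change between two set negative limits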; further: on the % scale 0 is the no-effect control and ±100 the full control effect
# Target sequence (P16473 whole entry, looked up): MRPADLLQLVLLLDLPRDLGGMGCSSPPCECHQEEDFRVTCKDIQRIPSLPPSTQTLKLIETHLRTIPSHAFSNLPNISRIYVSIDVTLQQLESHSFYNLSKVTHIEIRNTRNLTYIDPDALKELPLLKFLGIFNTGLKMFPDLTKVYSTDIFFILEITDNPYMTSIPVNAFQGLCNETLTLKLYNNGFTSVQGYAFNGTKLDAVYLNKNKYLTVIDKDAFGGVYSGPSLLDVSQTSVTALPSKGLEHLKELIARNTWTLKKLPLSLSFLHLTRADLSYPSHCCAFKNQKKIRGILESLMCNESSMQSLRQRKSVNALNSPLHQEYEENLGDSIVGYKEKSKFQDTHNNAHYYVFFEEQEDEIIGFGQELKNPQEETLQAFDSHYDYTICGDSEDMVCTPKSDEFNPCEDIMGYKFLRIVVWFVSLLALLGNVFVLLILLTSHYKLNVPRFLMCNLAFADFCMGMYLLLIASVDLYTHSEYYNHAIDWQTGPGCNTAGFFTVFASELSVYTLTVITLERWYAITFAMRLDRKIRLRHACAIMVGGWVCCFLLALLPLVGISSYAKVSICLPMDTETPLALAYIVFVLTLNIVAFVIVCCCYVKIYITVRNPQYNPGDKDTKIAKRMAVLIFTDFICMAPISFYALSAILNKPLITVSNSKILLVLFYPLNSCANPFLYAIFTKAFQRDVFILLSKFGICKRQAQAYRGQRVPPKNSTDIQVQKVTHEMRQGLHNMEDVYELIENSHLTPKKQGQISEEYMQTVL
#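 Competitive HTRF cAMP read-out (cryptate anti-cAMP antibody, cAMP-d2; 30 min, room temperature) in freshly harvested TSHR cells. Compounds added before TSH at EC80 (4nM final), followed by 2 hours' incubation at 37 deg C.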
# B2AR arrestin = qHTS assay of beta-arrestin-biased ligands of beta2-adrenergic receptor; Beta-2 adrenergic receptor (Homo sapiens), P07550; beta-arrestin recruitment to beta2AR, cell-based reporter; Potency, µM (titrated, usually from 46.1 µM), for the others: at the top dose activation, usual class: activators; 330,000 compounds, 0.02% hits; AID 492947, 2010;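 further: potency means the concentration at half of the fitted maximal effect; 0% = DMSO controls and full agonism = EC100 isoproterenol or metaproterenol; nearly all actives have a fitted effect of over 65% in size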
# TCR activator = Activators of T cell receptors: qHTS campaign; primary human leukocytes, anti-CD3, IL-2 HTRF, 48 h; Potency, µM (highest dose often 9.22 µM), without a hit: at the highest dose activation of IL-2 secretion, usual class: activators; 330,000 tested, under 10 active; further: % of control where 0% means no effect
#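 Human primary leukocytes + a-CD3 beads + cpd, 48 hr; IL-2 in supernatant by HTRF (ex 320nm / em 665nm). No co-stimulatory signal supplied.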
# MmCpn inh = Inhibitors of TCP-1 ring complex (TRiC) of Methanococcus maripaludis (MmCpn): qHTS; AID 504842, 2011; 330,000 compounds, 0.031% hits; purified Mm-Cpn ATPase, ADP Transcreener TR-FRET; Chaperonin Mm-Cpn (Methanococcus maripaludis); Potency, µM (titrated, usually from 76.9 µM), for inactives: at the top dose activity, negative = inhibition, most hits filed as inhibitors; further: potency means the concentration at half of the fitted maximal effect; on the % scale 0 is the no-effect control and ±100 the full control effect; nearly all actives have a fitted effect of over 80% in size
#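 Purified archaeal Mm-CPN (25nM final) preincubated 10 min at 37degC with compound, then 10uM ATP for 30 min at 37degC; ADP measured by HTRF Transcreener TR-FRET; buffer 30 mM TRIS pH 7.4, 100mM KCl, 5mM MgCl2, 1mM DTT.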
# * hit, by the source's call; u = inconclusive; x = not tested or not shown; ! = not confirmed by another sample; [ ] = remark or other dose. Most compounds without a hit are left out; they make up all but 0.5% or so of the library. Unless noted, the call rests on the fitted dose curve; in most records, active means well fitted curve in the direction sought with a large enough effect; inconclusive means small, poorly fitted or top-dose-only effect, or another doubt; inactive means no such curve, though single readings can be large; an effect the other way counts as inactive or inconclusive.
SMILES,CCT modulator,TSHR antag,B2AR arrestin,TCR activator,MmCpn inh
CN(C)c1ccc(NC(=O)COC(=O)c2cc(Cl)ccc2[N+](=O)[O-])cc1,-90.1*,-3.1,0.2%,4.8%[46.1 µM],1.9%
CCc1ccc(/C=C2/SC(=S)N(CC(=O)Nc3nc4ccccc4s3)C2=O)cc1,-2.6,-3.0,-0.4%,-1.0%,0.0%
Cn1c(N)c(Sc2ccc([N+](=O)[O-])cc2)c(=O)n(C)c1=O,-4.4,4.1,-0.6%,-3.7%,0.8%
CCOC(=O)c1c(NC(=S)Nc2ccccc2)sc2c1CC(C)(C)SC2,0.3,-4.4,0.5%,-19.6%[46.1 µM],50.1µM*
COc1ccc(NC(=O)/C(=C\c2ccc(OS(=O)(=O)c3ccc(C)cc3)cc2)NC(=O)c2ccccc2)cc1,1.9,25.0,-0.4%,-2.6%,-0.3%
COC(=O)c1ccc(CN2C(=O)NC(Cc3c[nH]c4ccccc34)C2=O)cc1 (configuration not stated),2.6,-98.1*,-0.4%,10.3%,0.0%
CCCCN(C(=O)c1ccc(N2C(=O)c3ccccc3C2=O)cc1)c1c(N)n(CC(C)C)c(=O)[nH]c1=O,-2.3,5.9,-0.1%,-4.3%,-4.3%
Cc1ccc(Nc2cc(C)nc3ccc(C)cc23)cc1,0.0,-95.7*,-1.2%,3.4%,0.6%
CC(C)COc1cccc(C(=O)Nc2ccc(S(=O)(=O)N3CCOCC3)cc2)c1,1.1,-1.1,-0.7%,x,-0.8%
O=C(CC(c1ccco1)C1CCCCC1=O)c1ccco1 (configuration not stated),-37.9*,-5.3,-0.3%,-3.6%,0.1%
Cc1ccc2c(c1)c1c3n2CCNC3CCC1 (configuration not stated),-60.5*!,0.0,-1.0%,-6.8%,-3.8%
Cc1cc(N)n(-c2ncnc3scc(-c4ccc(Cl)cc4)c23)n1,-1.0,5.0,0.3%,3.8%[46.1 µM],2.5%
Cc1nnc(SCC(=O)N2CCN(c3ccccc3F)CC2)n1C1CC1,-97.0*,4.4,-0.1%,0.0%,0.9%
CC(C)=CC(=O)OCC(=O)Nc1ccccc1Cl,-54.4*,1.2,0.0%,-5.1%,1.3%
CCOC(=O)c1c(NC(=S)NC)sc2c1CC(C)(C)SC2,-4.6,-9.7,-0.4%,-11.8%[46.1 µM],-6.5%
CC1=C(C(=O)N(C(C)C)C(C)C)CC(CC(=O)NCCCCc2ccccc2)C(=O)N1Cc1ccccc1 (configuration not stated),-0.8,x,x,x,x
Cc1ccc(NC(=O)Nc2ccc(F)c(Cl)c2)cc1,0.7,-13.6,-0.4%,4.3%,-0.2%
CCCn1c(SCC(=O)NCc2ccco2)nnc1C(C)C,-41.8*,11.5,0.0%,-7.0%,-0.5%
O=C(CNC(=S)N(Cc1ccccc1)Cc1cccnc1)N1CCOCC1,0.8,-4.9,0.0%,1.7%,0.3%
CN(CCCNC(=O)c1ccc(N2CCCC2=O)cc1)c1ccccc1,-4.7,8.9,-0.8%,3.4%[46.1 µM],-1.3%
Cc1c(C(=O)c2ccccc2)c2ccccn2c1CCc1ccccn1,-69.9*,7.6,-1.3%,0.2%,-4.9%
CC1Oc2ccccc2C=C1/C=C1/SC(N2CCOCC2)=NC1=O (configuration not stated),-38.6*,11.6,-0.8%,3.4%,-0.2%
O=C(NCc1ccncc1)C12CC3CC(CC(C3)C1)C2,-84.3*,1.1,-0.2%,4.9%,1.4%
Cn1c(SCC(=O)Nc2ccc(N3CCOCC3)cc2)nnc1-c1ccccc1,-35.2*,0.9,0.1%,-7.4%,-1.1%
COCc1c(C(=O)Nc2cccc(S(=O)(=O)N3CCCCC3)c2)oc2ccccc12,-74.1*,u,-0.7%,0.9%[46.1 µM],-1.7%
SMILES,CCT modulator,TSHR antag,B2AR arrestin,TCR activator,MmCpn inh
COCCNC(=O)c1nn2c(C(F)(F)F)cc(-c3ccccc3)nc2c1Br,-0.6,x,x,x,x
Cc1ccc(-n2nnnc2-c2cnc(N3CCCC3)nc2C(F)(F)F)cc1,0.2,-14.7,3.1%,-3.9%,-0.7%
COc1ccc(-c2nc3c(c(SCC(=O)N4CCOCC4)n2)Cc2c(CO)cnc(C)c2O3)cc1,1.2,-134.7*,-0.3%,1.2%,-4.4%
Cc1cc(=O)oc2c3c(cc(OCC(=O)NCC(=O)N[C@H](C(=O)O)C(C)C)c12)OC(C)(C)CC3,-2.7,-4.0,2.9%,-2.8%,-4.7%
c1ccc(NCc2cccnc2)cc1,-120.8*,11.7,-0.1%,-1.7%,-1.0%
CCOC(=O)c1sc(=NC(=O)c2ccc(C)c(C)c2)n(C)c1C,0.4,-1.9,0.0%,-16.9%,2.0%
O=C1c2cccc3c([N+](=O)[O-])ccc(c23)C(=O)N1c1ccccn1,-11.1,57.5,u,6.5%,-3.4%
CC(=O)Nc1ccc2c(c1)Cc1c-2cc(Cl)c(NC(C)=O)c1Cl,-0.8,x,x,6.8%,x
O=C(Cc1cccs1)N1CCN(S(=O)(=O)c2ccc(Cl)c(C(F)(F)F)c2)CC1,-68.7*,-10.8,0.0%,-7.5%,0.4%
CCc1ccccc1NC(=O)c1noc(C(C)C)c1[N+](=O)[O-],-4.5,1.1,-0.1%,-1.2%,-3.0%
CC(C)(C)OC(=O)NCCCCCc1cn([C@@H](CO)C(=O)NCCCCCCCCCCC(=O)N2CCN(C(=O)OC(C)(C)C)CC2)nn1,-0.8,-95.3*,-0.1%,-5.3%,-0.8%
Cc1ccc(C)c(S(=O)(=O)NCCN2CCOCC2)c1,-31.3*,-1.3,-0.4%,-8.8%,-0.8%
Cc1ccsc1C(=O)NN=C1CCCCCC1,-24.1,0.2,-1.0%,-5.9%,-0.8%
CC(C)Cc1nc(N2CCC(C(N)=O)CC2)c2nnn(Cc3ccccc3)c2n1,-6.5,8.5,-1.2%,0.0%,0.0%
O=C(COC(=O)c1ccc(-c2ccccc2)cc1)Nc1ccccc1-c1ccccc1,2.2,3.8,-0.6%,1.1%[46.1 µM],-8.2%
Cc1c(NC(=O)CSc2ccccc2F)c(=O)n(-c2ccccc2)n1C,-2.9,30.3,0.0%,1.2%,-2.5%
c1cn2cc(-c3ccc4c(c3)OCO4)nc2s1,-62.9*,7.3,-0.1%,-0.4%,2.1%
CC(=O)Nc1ccc(N(CC(O)Cn2c3ccccc3c3ccccc32)S(=O)(=O)c2ccc(C)cc2)cc1 (configuration not stated),-46.0*,17.6,-0.9%,2.3%,-16.8%
OC(COc1ccccc1)CN1CCN(CC(O)COc2ccccc2)CC1 (configuration not stated),-2.2,31.5,-0.3%,4.2%,0.6%
Cc1cc(SCC(=O)c2ccc3c(c2)OCO3)nc2ccccc12,-69.4*,-5.1,0.3%,-2.0%,u
O=C(CC1C(=O)NCCN1Cc1cccc(F)c1F)NCCCC1CCCC1 (configuration not stated),-1.0,-82.4*,-1.0%,0.5%,-0.8%
COc1cccc(C2=CC(=O)CCC2)c1OC,-1.8,x,x,9.4%,x
